{
  "source": "PubChem BioAssay (NCI)",
  "note": "Compounds without any hit were thinned out: in the full panel of roughly 83,000, 20% have a hit.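 How to read the values: 0–100, growth inhibition (40 = 60% inhibited); 0, no net growth; -100 to 0, cell death (-40 = 40% of starting cells died; -100 = all dead).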 The source made the active and inactive calls.",
  "data": [
    {"test_system": "SK-OV-3 ovarian", "experiment": "NCI-60 one-dose screen, 48 h (100 = growth as untreated, 0 = no growth, -100 = all killed)", "conditions": "10 µM unless noted", "procedure": "Growth inhibition of the SK-OV-3 human tumor cell line is measured as a screen for anti-cancer activity. Cells are grown in 96 well plates and exposed to the test compound for 48 hours. Compounds are tested at a single concentration, which is 10^-5 M for most compounds. The reported endpoint is percent growth (GI% or GIPRCNT), where numbers from 0 - 100% represent growth inhibition, and numbers from -100% - 0 represent cell death. For example, a value of 40 represents 60% growth inhibition. A value of 0 means no net growth occurred over the course of the experiment. A value of -40 indicates 40% of cells at the beginning of the experiment died by the end of the experiment. A value of -100 means all cells are dead at the end of the experiment.\nNCI-60 Human Tumor Cell Lines Screen was performed using the standard one-dose NCI protocol, which is described in more detail at https://dtp.cancer.gov/discovery_development/nci-60/default.htm.\nCompounds with GIPRCNT values below 10 were considered active. Activity score was based on GIPRCNT using the following formula: […]\nScore is 0 for GIPRCNT values of 100 or above, 50 for GIPRCNT values of 0, and 100 for GIPRCNT values of -100.", "values": [
      {"smiles": "Cn1c(=O)c(C#N)c(-c2ccco2)n2c(S(=O)(=O)Cc3ccccc3)nnc12", "growth": "111% (inactive)"},
      {"smiles": "C=C(C)[C@@H]1CC[C@]2(C(N)=O)CC[C@]3(C)[C@H](CC[C@@H]4[C@@]5(C)CC[C@H](O)C(C)(C)[C@@H]5CC[C@]43C)[C@@H]12", "growth": "-45.7% [100 µM] (active)"},
      {"smiles": "CC1(C)CC[C@]2(C(=O)OC(=O)[C@]34CCC(C)(C)C[C@@H]3C3=CC[C@@H]5[C@@]6(C)CCC(=O)C(C)(C)[C@@H]6CC[C@@]5(C)[C@]3(C)CC4)CC[C@]3(C)C(=CC[C@@H]4[C@@]5(C)CCC(=O)C(C)(C)[C@@H]5CC[C@]43C)[C@H]2C1", "growth": "72.9% [100 µM] (inactive)"},
      {"smiles": "O=C(O)c1ccccc1C(F)(F)F", "growth": "93.1% (inactive)"},
      {"smiles": "COc1ccc2[nH]c(C(=O)N3CCN(C(=O)OCc4ccc5c(Br)cc(Br)c(O)c5n4)CC3)cc2c1", "growth": "-70.7% (active)"},
      {"smiles": "Nc1cc(N)c(N=Nc2ccc(S(=O)(=O)O)cc2)cc1N=Nc1ccc(-c2ccc(N=Nc3ccc(O)c(C(=O)O)c3)cc2)cc1", "growth": "100% (inactive)"},
      {"smiles": "Cc1ccc(S(=O)(=O)Oc2ccc(Br)cc2Br)cc1", "growth": "79.4% (inactive)"},
      {"smiles": "C=C(C)C1CCC2(C(=O)O)CCC3(C)C(CCC4C5(C)CCC(OC(=O)NCc6ccccc6)C(C)(C)C5CCC43C)C12", "note": "(stereo not given)", "growth": "68.9% (inactive)"},
      {"smiles": "O=c1c2c3c(sc2n2cnnc2n1Cc1ccccc1)CCCC3", "growth": "106% (inactive)"},
      {"smiles": "COc1cc(C)cc2oc3oc(=N)c(C(=O)c4ccccc4)cc3c(=O)c12", "growth": "120% (inactive)"},
      {"smiles": "O=C(OCc1ccc2c(Cl)cc(Cl)c(O)c2n1)N1CCNCC1", "growth": "40.9% (inactive)"},
      {"smiles": "N#CC1C(=O)NC(c2ccccc2[N+](=O)[O-])c2sc3c(F)cccc3c21", "note": "(stereo not given)", "growth": "72.8% (inactive)"},
      {"smiles": "CCN=Cc1c(O)c(O)c(C(C)C)c2cc(C)c(-c3c(C)cc4c(C(C)C)c(O)c(O)c(C=NCC)c4c3O)c(O)c12", "growth": "63.4% (inactive)"},
      {"smiles": "C#CC(OC(=O)N(C)C)(c1ccccc1)c1ccc(F)cc1", "note": "(stereo not given)", "growth": "114% (inactive)"},
      {"smiles": "C=C(C)[C@@H]1CC[C@]2(C)[C@H](CC[C@@H]3[C@@H]([C@@](C)(O)CCC=C(C)C)CC[C@]32C)[C@@]1(C)CCC(=O)N1CCN(C)CC1", "growth": "-83.4% [100 µM] (active)"},
      {"smiles": "CCOC(=O)c1c[nH]n2c(=S)ncnc12", "growth": "103% (inactive)"},
      {"smiles": "CCOC(=O)CCC[P+](c1ccccc1)(c1ccccc1)c1ccccc1", "growth": "98.9% (inactive)"},
      {"smiles": "COc1cc(NCc2ccccc2O)c2ncccc2c1", "growth": "107% (inactive)"},
      {"smiles": "COc1ccc(C(=O)CSc2nnc(-c3cc(-c4ccccc4)nc4ccccc34)o2)cc1", "growth": "119% (inactive)"},
      {"smiles": "CCN(CC)CCCC(C)Nc1ccnc2cc(Cl)c(SCc3ccccc3)cc12", "note": "(stereo not given)", "growth": "-43.1% (active)"},
      {"smiles": "O=c1[nH]cnc2c1ccn2C1OC(CO)C(O)C1O", "note": "(stereo not given)", "growth": "39.3% (inactive)"},
      {"smiles": "COc1cc(-c2nc(SCCC(C)C)nc(Nc3ccccc3)c2C#N)cc(OC)c1OC", "growth": "107% (inactive)"},
      {"smiles": "COc1ccc(-c2nc3ccccn3c2/C=C/C(=O)c2cc(OC)c(OC)c(OC)c2)cc1OC", "growth": "6.61% (active)"},
      {"smiles": "C=C(C)[C@@H]1CC[C@]2(C(=O)NCCNCCNC(=O)OC(C)(C)C)CC[C@]3(C)[C@H](CC[C@@H]4[C@@]5(C)CCC(=O)C(C)(C)[C@@H]5CC[C@]43C)[C@@H]12", "growth": "49.8% [100 µM] (inactive)"},
      {"smiles": "COc1ccc2nc3cc(Cl)ccc3c(Nc3ccc(O)c(CN4CCCC4)c3)c2c1", "growth": "73.2% (inactive)"},
      {"smiles": "Cc1ccc2c(c1)C(C)Cc1c(Cl)ncnc1N2C", "note": "(stereo not given)", "growth": "15.7% (inactive)"},
      {"smiles": "C=C(C)[C@@H]1CC[C@]2(C)[C@H](CC[C@@H]3[C@@H]([C@@](C)(O)CCC=C(C)C)CC[C@]32C)[C@@]1(C)CCC(=O)O", "growth": "18.4% [100 µM] (inactive)"},
      {"smiles": "CCN(CC)c1ccc2cc(C(Nc3ccc(C)cc3)c3nnnn3C(C)(C)C)c(=O)oc2c1", "note": "(stereo not given)", "growth": "102% (inactive)"},
      {"smiles": "O=S(=O)(NCCCNc1nccc(-c2c(-c3cccc(F)c3)nc3occn23)n1)c1cccc2ccccc12", "growth": "55.6% (inactive)"},
      {"smiles": "Brc1ccc2c(c1)CN(C1CCCCC1)CO2", "growth": "92.3% (inactive)"},
      {"smiles": "O=C(Nc1ccc(F)cc1)c1ccccc1", "growth": "112% (inactive)"},
      {"smiles": "NC(=S)Cc1ccccc1", "growth": "103% (inactive)"},
      {"smiles": "CN(C)CCOc1ccc(/C(=C(/CCCl)c2ccccc2)c2ccccc2)cc1", "growth": "33.6% (inactive)"},
      {"smiles": "C=C(C)[C@@H]1CC[C@]2(C(=O)NCCNCCNCCN)CC[C@]3(C)[C@H](CC[C@@H]4[C@@]5(C)CCC(=O)C(C)(C)[C@@H]5CC[C@]43C)[C@@H]12", "growth": "70.5% [100 µM] (inactive)"},
      {"smiles": "CCCCCCCCCCCCCCCCCCNC(=S)N/N=C/c1ccc(OC)c(OC)c1", "growth": "98.5% (inactive)"},
      {"smiles": "Nc1nc(Cl)c2ncn(Cc3cc4c(cc3I)OCO4)c2n1", "growth": "58.7% (inactive)"},
      {"smiles": "O=C(Nc1ccc(Oc2ccc(F)cc2)c(Cl)c1)c1cccnn1", "growth": "88.8% (inactive)"},
      {"smiles": "CCC(Br)(CC)C(=O)c1ccc(OCC(=O)O)c(Cl)c1Cl", "growth": "94.3% (inactive)"},
      {"smiles": "CC(C)C1=NOC(=O)C1=Cc1cn(-c2ccccc2)nc1-c1ccc(Cl)cc1", "growth": "106% (inactive)"},
      {"smiles": "C=C(C)[C@@H]1CC[C@]2(C(=O)OC)CC[C@]3(C)[C@H](CC[C@@H]4[C@@]5(C)CC/C(=N\\OCCC(=NCCC#N)NOCCC#N)C(C)(C)[C@@H]5CC[C@]43C)[C@@H]12", "growth": "34.6% [100 µM] (inactive)"}
    ]}
  ]
}
